The test system of the first experiment is PPARg DBDmut:RXRa IVT, anti-PPARg (DBD mutation: PPARg1 K132A/R137A, NR concentration 270 nM, RXRa partner concentration 90 nM). Nature of the experiment: PBM binding z-score (relative to random genomic background probes); higher = stronger binding; sequences stand for … in GC…GCGATTGACAGCGTAGAATGAAGG
The essentials:
(§1)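 Binding buffer was PBS pH 7.4 with 2% milk, 0.02% Triton X-100, 1 mM DTT, 0.2 mg/mL BSA and 0.4 mg/ml salmon testes DNA. In it, ligand-free nuclear receptor dimers were incubated 1 h on custom Agilent 4×180K protein-binding microarrays carrying double-stranded probes. Antibodies against each partner (one per run) detected binding, and z-scores were calculated against random background probes after regression normalization of scanned fluorescence.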
On to GCGACTGGGGCATCAGCAGGTTACGATAACTTAA, for which the PBM binding z-score is -0.586.

Take GATACAGGGTCAAGACCAGAGTACGCGTATTGAT: the PBM binding z-score is 1.38.

With TCTTGTAGATCAGCAGGTAAAGAAAGCTGGCCAA, the PBM binding z-score was -0.0476.

Take GGATCGAGGGCAAGTTGATAGCAGAGTTTGATGG: the PBM binding z-score was -0.16.

ACTGACAGGTGAGTGAAGGTAACTCAGCTGGACG had a PBM binding z-score of 0.18.

Turning to CGTCCAGGGTCAGAGAGGTCAGTGAATGCCGAGT, the PBM binding z-score was -0.324.

As for TAGCCTAGGTCGTGCGGGCCAGTATAGTGTCGGC, the PBM binding z-score is -0.497.

TCTGCTAGGTCAGTAGGTCAGCTAACGAGCTGCC had a PBM binding z-score of 0.586.

As to CGAACTATGTCAGAACAGGACAGTGAAGGATGAT, the PBM binding z-score was found to be 0.888.

Regarding TGAATGAGGTTATAAGATCAGCGAACGTTGCAAA, the PBM binding z-score stood at 0.4.

With GCTTACGGGTCAAAGATTATAGCATGAATAGAAT, the PBM binding z-score was found to be 1.41.

AGAACGAGGGCAAGCTGAGTTGATAGCAGAGTAG: the PBM binding z-score worked out at 0.0132.

As for CGAACGAGGGCATGAGTGGATAGCAAATGCCGAT, the PBM binding z-score was -0.478.

Sequence CTCGCAAGGTCGTGCTCAGGTGAGTATACCAAAC came in with a PBM binding z-score of -0.606.

The sequence TAAGACAGGTGAAGGTAACTCAGGTACGCAGTCG yielded a PBM binding z-score of 0.53.

Regarding TGATATAGGTAAAGGTGAAAGTCGAACGATATGA, the PBM binding z-score was found to be 1.32.

ATCTCTAGGTAAAGATAGTTCACTGAATGCAAAT: the PBM binding z-score was determined as 0.743.

Sequence CCGTACGGGTCACGAGGTTATAGCACGACGAGCG gave a PBM binding z-score of 0.613.

Consider CCTACTGGGCCAAAGGTCATTCATTCCAATGCTC, for which the PBM binding z-score was 2.52.

For the sequence TGTCAAAGTTCAAAGGAAACGTAAGTATCCACAC, the PBM binding z-score was found to be 1.36.

In turn, CTCGAAAGGTCGGTTGAGGTGAGAATACGGATAA returned a PBM binding z-score of 0.334.

With CCAGACAGGTGAAAGTTAACTCAGTCTGGTACGC, the PBM binding z-score is -0.637.

In turn, GATACAGGGTCAAGGCCAGACTACGCGTATTGAT registered a PBM binding z-score of 0.238.

CCAGACAGGTGAGAAGGTAACTGAGCCTCGATTA: the PBM binding z-score was -0.278.

ATCGAAAGATCGACGAGGTGAGTATACACCGTTT gave a PBM binding z-score of 0.0625.

Regarding CCTACTGGGCCATCAGGTCATTGACATCAACGTT, the PBM binding z-score was 0.0284.

GCGACTGGGGCAAAGCCGGTTACCATAAGGTTGG showed a PBM binding z-score of -0.287.

Consider CCGACTGGGGCAGAACGGTTACCATACCATCCGG, for which the PBM binding z-score is -1.28.

On to ACTAGCAGGCCAAGTTTGGGTCACTCACACAAAG, for which the PBM binding z-score is -1.02.

In turn, GCGAGCAGGCCATTTGGGTCACTCAATGACGGGC registered a PBM binding z-score of -1.33.

In turn, AATACAGGGTCACTAGGCCAGAATAGGTACGAAT returned a PBM binding z-score of 1.66.

GCGACTGGGGCATCAGCAGTTTACCATAACTTAA: the PBM binding z-score was -0.206.

Consider TCTGCTAGGTCAATGATGGTCAGCTAATCTGCTA, for which the PBM binding z-score was 0.246.

TCTAGTTGGTCACGGAGGTCACAGACGACGGGTA had a PBM binding z-score of 0.854.

As for CCTAGCGGGCCAATCTGGGTCACTCAAGGCTTGA, the PBM binding z-score was -0.426.

For the sequence GCAACGAGGGCAAGTTGATAGCAGAGTTTGATGG, the PBM binding z-score was -0.194.

With ATATGTAGGTTAAGGGTAATTCAGGTTGGTTCGC, the PBM binding z-score was 1.52.

Regarding CAAACTAGGCCACGAAAGGTCAAAGTCGAATGAC, the PBM binding z-score turned out to be 1.6.

CTCAAAAGGTCGTGCTCAGGTGAGTATACCAAAC: the PBM binding z-score is 0.582.

Another experiment deals with PPARg DBDmut IVT, anti-PPARg (DBD mutation: PPARg1 K132A/R137A, NR concentration 270 nM). The description is as above. The essentials:
as §1
Sequence GCGACTGGGGCATCAGCAGGTTACGATAACTTAA yielded a PBM binding z-score of -0.712.

For GATACAGGGTCAAGACCAGAGTACGCGTATTGAT, the PBM binding z-score amounted to 0.619.

For the sequence TCTTGTAGATCAGCAGGTAAAGAAAGCTGGCCAA, the PBM binding z-score is -0.531.

The sequence GGATCGAGGGCAAGTTGATAGCAGAGTTTGATGG showed a PBM binding z-score of -0.137.

ACTGACAGGTGAGTGAAGGTAACTCAGCTGGACG: the PBM binding z-score is -0.257.

In the case of CGTCCAGGGTCAGAGAGGTCAGTGAATGCCGAGT, the PBM binding z-score was -0.926.

On to TAGCCTAGGTCGTGCGGGCCAGTATAGTGTCGGC, for which the PBM binding z-score was -1.13.

Sequence TCTGCTAGGTCAGTAGGTCAGCTAACGAGCTGCC showed a PBM binding z-score of 0.0507.

CGAACTATGTCAGAACAGGACAGTGAAGGATGAT showed a PBM binding z-score of 0.9.

Consider TGAATGAGGTTATAAGATCAGCGAACGTTGCAAA, for which the PBM binding z-score was -0.321.

For GCTTACGGGTCAAAGATTATAGCATGAATAGAAT, the PBM binding z-score turned out to be 1.16.

AGAACGAGGGCAAGCTGAGTTGATAGCAGAGTAG gave a PBM binding z-score of -0.565.

Regarding CGAACGAGGGCATGAGTGGATAGCAAATGCCGAT, the PBM binding z-score is -0.831.

CTCGCAAGGTCGTGCTCAGGTGAGTATACCAAAC showed a PBM binding z-score of -0.427.

Take TAAGACAGGTGAAGGTAACTCAGGTACGCAGTCG: the PBM binding z-score came to 0.465.

The sequence TGATATAGGTAAAGGTGAAAGTCGAACGATATGA showed a PBM binding z-score of 0.962.

ATCTCTAGGTAAAGATAGTTCACTGAATGCAAAT showed a PBM binding z-score of 0.839.

As to CCGTACGGGTCACGAGGTTATAGCACGACGAGCG, the PBM binding z-score was -0.38.

CCTACTGGGCCAAAGGTCATTCATTCCAATGCTC displayed a PBM binding z-score of -0.185.

TGTCAAAGTTCAAAGGAAACGTAAGTATCCACAC had a PBM binding z-score of 1.26.

As for CTCGAAAGGTCGGTTGAGGTGAGAATACGGATAA, the PBM binding z-score stood at 0.0546.

The sequence CCAGACAGGTGAAAGTTAACTCAGTCTGGTACGC had a PBM binding z-score of -0.25.

On to GATACAGGGTCAAGGCCAGACTACGCGTATTGAT, for which the PBM binding z-score is 0.461.

Consider CCAGACAGGTGAGAAGGTAACTGAGCCTCGATTA, for which the PBM binding z-score is -0.535.

In turn, ATCGAAAGATCGACGAGGTGAGTATACACCGTTT showed a PBM binding z-score of 0.447.

On to CCTACTGGGCCATCAGGTCATTGACATCAACGTT, for which the PBM binding z-score came out at 0.33.

Sequence GCGACTGGGGCAAAGCCGGTTACCATAAGGTTGG showed a PBM binding z-score of -1.49.

On to CCGACTGGGGCAGAACGGTTACCATACCATCCGG, for which the PBM binding z-score was -1.18.

ACTAGCAGGCCAAGTTTGGGTCACTCACACAAAG: the PBM binding z-score is 0.437.

In turn, GCGAGCAGGCCATTTGGGTCACTCAATGACGGGC yielded a PBM binding z-score of -0.968.

For the sequence AATACAGGGTCACTAGGCCAGAATAGGTACGAAT, the PBM binding z-score came out at 1.79.

Turning to GCGACTGGGGCATCAGCAGTTTACCATAACTTAA, the PBM binding z-score turned out to be 0.0271.

In the case of TCTGCTAGGTCAATGATGGTCAGCTAATCTGCTA, the PBM binding z-score was -0.13.

In turn, TCTAGTTGGTCACGGAGGTCACAGACGACGGGTA gave a PBM binding z-score of 1.64.

On to CCTAGCGGGCCAATCTGGGTCACTCAAGGCTTGA, for which the PBM binding z-score was -0.554.

On to GCAACGAGGGCAAGTTGATAGCAGAGTTTGATGG, for which the PBM binding z-score is -0.32.

As for ATATGTAGGTTAAGGGTAATTCAGGTTGGTTCGC, the PBM binding z-score worked out at 1.87.

On to CAAACTAGGCCACGAAAGGTCAAAGTCGAATGAC, for which the PBM binding z-score came to 1.85.

CTCAAAAGGTCGTGCTCAGGTGAGTATACCAAAC: the PBM binding z-score was determined as 0.851.

The record behind these values is the supplement of paper PMC6555819.
